AmpC inh detg = inhibitors of E. coli AmpC beta-lactamase with detergent | AmpC hydrolysis of nitrocefin, absorbance 480 nm, 0.01% Triton | actives 0.041% (n = 370,000) | AID 485294 | Potency, µM (series often up to 114 µM), for the others: top-dose activity change, negative = inhibition, actives largely listed as inhibitors;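 note: 0% = no-compound wells and -100% = no-enzyme wells; nearly all actives have a fitted effect of over 25% in size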
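20 mM phosphate pH 7.0 + 0.01% (detergent screen) or 0.0001% Triton X-100; 5.3 nM AmpC reagent; cpd preinc 15 min RT; nitrocefin (800 uM stock) to start; A480 q20 s × 4 min; Activity was normalised to no-enzyme and no-compound control wells.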
Sm TGR inh = blocks Schistosoma mansoni thioredoxin glutathione reductase; Q962Y6; purified TGR, DTNB reduction, TNB absorbance 405 nm; Potency, µM (titrated, usually from 114 µM), for inactives: top-dose activity change, negative = inhibition, usual class: inhibitors; actives 3% (n = 360,000); note: nearly all actives have a fitted effect of over 60% in size
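First, TGR (20 nM dispensed) and NADPH were mixed with compound. Second, a 15 min room-temperature incubation followed. Third, further NADPH and then DTNB were added to start the reaction. Finally, TNB absorbance was monitored kinetically.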
Giardia FBPA inh-1 = Giardia lamblia aldolase inhibition | actives 0.71% (n = 290,000) | Potency, µM (titrated, usually from 59.6 µM), inactives show at the highest dose activity, negative = inhibition, usual class: inhibitors | A8B2U2 | purified Giardia FBPA; note: nearly all actives have a fitted effect of over 55% in size
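Giardia FBPA (40 nM reagent) was preincubated 10 min at RT with compound (up to 57.5 uM final), then substrate plus GAPDH/TPI/NAD/arsenate coupling system with diaphorase/resazurin was added; resorufin fluorescence (525/598 nm) was read after 20 min.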
AmpC inh no detg = blocks E. coli AmpC beta-lactamase in detergent-free assay | actives 0.52% (n = 330,000) | Potency, µM (doses to about 57.1 µM), for the others: top-dose activity change, negative = inhibition, hits mostly inhibitors | P00811 | AID 485341 | AmpC nitrocefin hydrolysis, absorbance 480 nm, 0.0001% Triton;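 note: plate controls were no compound for no effect and no enzyme for full effect; nearly all actives have a fitted effect of over 20% in size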
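20 mM phosphate pH 7.0 + 0.01% (detergent screen) or 0.0001% Triton X-100; 5.3 nM AmpC reagent; cpd preinc 15 min RT; nitrocefin (800 uM stock) to start; A480 q20 s × 4 min; Activity was normalised to no-enzyme and no-compound control wells.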
Giardia growth = blocks growth of Giardia lamblia trophozoites | shares compounds with Giardia FBPA inh-1 | Giardia lamblia trophozoite growth inhibition | Potency, µM (doses to about 57.5 µM), without a hit: at the top dose activity change, negative = inhibition, most hits filed as inhibitors | actives 5% (n = 1,500) | AID 2785;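 note: trophozoites exposed to compound for 48 h at 37 °C; nearly all actives have a fitted effect of over 70% in size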
Mammal cell tox = counter-screen for Giardia aldolase inhibitors: mammalian cell toxicity. Potency, µM (titrated, usually from 57.5 µM), for inactives: at the highest dose viability change, negative = toxicity, usual class: inhibitors. AID 2786. mammalian cell viability counter-screen, qHTS. actives 4% (n = 1,500). shares compounds with Giardia FBPA inh-1;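 note: Chinese hamster ovary cells used as mammalian cytotoxicity surrogate; viability measured as cellular ATP by luminescence; compound exposure lasted 48 h before reading; nearly all actives have a fitted effect of over 60% in size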
Giardia FBPA inh-2 = confirmation of Giardia fructose-bisphosphate aldolase inhibitors | AID 2787 | purified Giardia aldolase enzyme activity, qHTS | Potency, µM (top dose mostly 57.5 µM), for the others: top-dose activity change, negative = inhibition, most hits filed as inhibitors | shares compounds with Giardia FBPA inh-1 | actives 5% (n = 1,500); note: nearly all actives have a fitted effect of over 45% in size
Rabbit FBPA inh = blocks rabbit muscle aldolase in Giardia aldolase selectivity test; Potency, µM (titrated, usually from 57.5 µM), without a hit: top-dose activity, negative = inhibition, hits mostly inhibitors; Rabbit muscle FBPA enzyme inhibition, selectivity counter-screen; actives 4% (n = 1,500); shares compounds with Giardia FBPA inh-1; note: nearly all actives have a fitted effect of over 60% in size
Target sequence (P00883 whole entry, looked up): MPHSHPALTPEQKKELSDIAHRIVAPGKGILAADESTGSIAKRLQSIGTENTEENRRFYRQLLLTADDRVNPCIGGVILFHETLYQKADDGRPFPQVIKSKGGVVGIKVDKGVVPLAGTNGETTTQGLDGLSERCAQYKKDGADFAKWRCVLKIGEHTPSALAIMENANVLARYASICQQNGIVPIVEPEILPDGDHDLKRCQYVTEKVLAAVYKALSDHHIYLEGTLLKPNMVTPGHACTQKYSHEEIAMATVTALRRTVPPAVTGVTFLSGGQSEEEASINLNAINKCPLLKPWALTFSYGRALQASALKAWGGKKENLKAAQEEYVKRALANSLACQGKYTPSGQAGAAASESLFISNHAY
GAPDH coupling = counter-screen for Giardia aldolase inhibitors: GAPDH coupling enzyme | GAPDH coupling enzyme counterscreen, biochemical, qHTS | actives 6% (n = 1,500) | shares compounds with Giardia FBPA inh-1 | Potency, µM (highest dose often 57.5 µM), for the others: at the highest dose activity change, negative = inhibition, usual class: inhibitors | AID 2795; note: nearly all actives have a fitted effect of over 55% in size
An asterisk follows results filed as active; ? = inconclusive; . = not tested or not shown; [ ] = dose if it differs, or a comment. The list is not random: actives were taken first. Their share in the collection is about 3.6%. Calls come from the whole dose curve; as a rule, active = well fitted curve in the direction sought with a large enough effect; inconclusive = small, poorly fitted or top-dose-only effect, or another doubt; inactive = no such curve, though single readings can be large; an effect the other way counts as inactive or inconclusive. Unless noted, % is set by controls: 0 for no effect and ±100 for the full control effect; potency is the fitted concentration of half-maximal effect.

SMILES	AmpC inh detg	Sm TGR inh	Giardia FBPA inh-1	AmpC inh no detg	Giardia growth	Mammal cell tox	Giardia FBPA inh-2	Rabbit FBPA inh	GAPDH coupling
O=[N+]([O-])c1ccccc1C1Nc2cccc3cccc(c23)N1	4%	0%	?	-30%	10µM*	-19%	?	-25%	?
CCN(C(=O)c1cc(S(=O)(=O)N2CCOCC2)cn1C)c1cccc(C)c1	-16%	-17%	13µM*	-5%	28%	-5%	10%	0%	2%
Cc1nc(-n2ncc(C#N)c2N)c2c3c(sc2n1)CCC3	?	0%	-7%	-25%	.	.	.	.	.
COCCCNC(=O)C1CCC(CNS(=O)(=O)c2ccc(C)cc2)CC1 (stereo unspecified)	-12%	-4%	2%	5%	.	.	.	.	.
CSc1ccc(-c2sc(Nc3cccc4ccccc34)n[n+]2-c2ccccc2)cc1	?	-2%	25µM*	-19%	14%	-21%	-20%	-20%	-24%
CC(OC(=O)COc1cccc2c1OC(C)(C)C2)C(=O)Nc1ccc(S(N)(=O)=O)cc1 (stereo unspecified)	?	1%	.	-30%	.	.	.	.	.
CCOC(=O)C1=C(C)NC(=S)NC1c1ccc(-c2cccc(Cl)c2C)o1 (stereo unspecified)	-8%	?	?	-55%	.	.	.	.	.
COc1cc2c(cc1OC)C(c1ccccc1C(F)(F)F)CC(=O)N2 (stereo unspecified)	8%	-3%	0%	69%	.	.	.	.	.
Cc1nc(/N=C(\N)N(C)C)[nH]c(=O)c1C	-14%	-6%	-8%	-6%	.	.	.	.	.
Cc1ccc(/C=N/Nc2cn[nH]c(=O)n2)o1	-3%	50%	18µM*	-33%	11%[10.4 µM]	4%	-7%	0%	-2%
Cc1cc(C)cc(NC(=O)C(NCC2CCCO2)c2ccccc2)c1 (stereo unspecified)	-1%	-3%	16µM*	73%	-16%[10.4 µM]	8%	-1%	6%	8%
O=C(OCN1C(=O)c2ccccc2C1=O)c1ccc(Cl)nc1	-18%	7%	17%	-1%	.	.	.	.	.
CCN(CC)c1ccc(N)cc1S(=O)(=O)Nc1ccccc1OC	2%	9%	16µM*	-24%	13%[10.4 µM]	0%	1%	4%	16%
O=C(Nc1ccc2c(c1)OCO2)Nc1ccccc1F	-2%	0%	.	-31%	.	.	.	.	.
O=C(NC(=S)NNC(=O)[C@H]1C[C@@H]1c1ccccc1)c1ccc(F)cc1	-9%	?	22%	-37%	.	.	.	.	.
O=C1CS/C(=N/N=C\c2ccn[nH]2)N1	-12%	12%	18µM*	-8%	?	-1%	3%	6%	12%
Cc1oc(C)c2c(=O)ccc3c(c12)OC(N)=C(C#N)C3c1ccccc1Cl (stereo unspecified)	-3%	?	11µM*	-47%	13%	-16%	-5%	-3%	1%
CCOc1ccc2[nH]c(C)c(CN3CCCCCC3)c(=O)c2c1	-9%	0%	-4%	0%	.	.	.	.	.
O=C(CSC(=S)N1CCCC1)c1cc(Br)cc(Br)c1O	-5%	-21%	14µM*	?	?	25µM*	-23%	-26%	?
CCOC(=O)c1cccc(NS(=O)(=O)c2ccc(-c3coc(C)n3)cc2)c1	3%	0%	.	.	.	.	.	.	.
CCN(CC)C(=S)NC(=O)c1cc(OC)c(OC)c(OC)c1	0%	1%	18µM*	-4%	8%	-5%	0%	6%	2%
COc1cccc(Sc2ccccc2/C=N/NC(N)=O)c1	-14%	0%	-5%	-21%	.	.	.	.	.
COC(=O)/C(=C/Nc1cccc2ccccc12)[N+](=O)[O-]	10%	-2%	?	-19%	-19%[38.3 µM]	-15%	?	?	?
